# High-throughput results (PubChem BioAssay)
# Rows were chosen to be rich in hits. Some 12% of all compounds tested hit in one or more screens of this group.
# Sfp PPTase inh: qHTS Assay for Inhibitors of Bacillus subtilis Sfp phosphopantetheinyl transferase (PPTase); 4'-phosphopantetheinyl transferase ffp (Bacillus subtilis), Q9F4F7; Biochemical Sfp PPTase activity, qHTS; Potency, µM, inactives show largest response in the series, negative = inhibition, usual class: inhibitors; hit rate 3.5% among 310,000; AID 1490, 2009;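 also: the enzyme is Sfp with the accession as filed and its product quenches rhodamine fluorescence; 0% = enzyme reaction without inhibitor and -100% = no enzyme wells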
#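 Buffer: 50 mM Hepes-Na pH 7.6, 10 mM MgCl2, 0.01% Nonidet P-40, 0.01% BSA. Enzyme 15 nM, pre-exposed to compound 15 min; substrates then added and fluorescence change tracked over 30 min.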
# BAZ2B block: qHTS Assay for Inhibitors of BAZ2B. Bromodomain adjacent to zinc finger domain protein 2B (Homo sapiens), Q9UIF8. AlphaScreen BAZ2B-H3K14Ac peptide displacement. Potency, µM (series often up to 114 µM), inactives show top-dose activity change, negative = inhibition, actives largely listed as inhibitors. hit rate 4.4% among 360,000. AID 504333, 2011; also: % is scaled to controls: 0 for no effect and ±100 for the full control effect; nearly all actives have a fitted effect of over 60% in size
#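 AlphaScreen displacement of biotin-H3(5-23)K14Ac peptide (50 nM final) from BAZ2B (50 nM final) in PBS pH 7.4, 0.01% Tween-20; complex preformed 30 min RT, then compounds (top 110 uM) 30 min RT, beads 20 min dark.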
# PLK1 PBD block: qHTS for Inhibitors of PLK1-PDB (polo-like kinase 1 - polo-box domain): Primary Screen | AID 720504, 2013 | Plk1 PBD binding of FITC phosphopeptide, fluorescence polarization | Potency, µM, for the others: max response, negative = inhibition, most hits filed as inhibitors | Serine/threonine-protein kinase PLK1 (Homo sapiens), P53350 | hit rate 2.8% among 360,000; also: series mostly up to about 57 µM; % is scaled to controls: 0 for no effect and ±100 for the full control effect; nearly all actives have a fitted effect of over 65% in size
# Target sequence (P53350 whole entry, looked up, the tested form may be a part): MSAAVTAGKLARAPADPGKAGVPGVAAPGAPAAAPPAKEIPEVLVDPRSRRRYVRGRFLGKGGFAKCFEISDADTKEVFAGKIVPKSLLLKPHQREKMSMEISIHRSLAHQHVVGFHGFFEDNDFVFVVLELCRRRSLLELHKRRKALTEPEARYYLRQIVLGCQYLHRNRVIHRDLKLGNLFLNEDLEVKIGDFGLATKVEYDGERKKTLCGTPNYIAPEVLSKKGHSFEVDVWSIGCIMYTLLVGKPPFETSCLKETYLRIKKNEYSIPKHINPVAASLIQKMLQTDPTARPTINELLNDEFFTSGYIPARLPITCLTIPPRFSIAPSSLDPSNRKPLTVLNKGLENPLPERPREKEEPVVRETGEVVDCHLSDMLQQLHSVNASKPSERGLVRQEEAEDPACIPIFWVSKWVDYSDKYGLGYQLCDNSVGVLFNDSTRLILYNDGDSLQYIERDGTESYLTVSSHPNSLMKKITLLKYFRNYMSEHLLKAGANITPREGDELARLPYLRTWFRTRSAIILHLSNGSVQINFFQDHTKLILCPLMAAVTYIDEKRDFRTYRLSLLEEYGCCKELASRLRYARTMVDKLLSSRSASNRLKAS
# HP1b chromo inh: HTS for Inhibitors of HP1-beta Chromodomain Interactions with Methylated Histone Tails; AlphaScreen HP1-beta / biotin-H3K9me3 peptide binding; hit rate 0.56% among 390,000; AID 540317, 2011; Chromobox protein homolog 1 (Homo sapiens), P83916; Potency, µM (titrated, usually from 114 µM), without a hit: at the top dose activity change, negative = inhibition, usual class: inhibitors; also: nearly all actives have a fitted effect of over 70% in size
# Target sequence (P83916 whole entry, looked up): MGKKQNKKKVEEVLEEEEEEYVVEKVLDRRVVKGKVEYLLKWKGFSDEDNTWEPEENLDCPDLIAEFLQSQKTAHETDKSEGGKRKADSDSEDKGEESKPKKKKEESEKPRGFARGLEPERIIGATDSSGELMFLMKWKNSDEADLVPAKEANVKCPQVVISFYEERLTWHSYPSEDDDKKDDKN
#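 AlphaScreen: HP1-beta (50 nM) preformed 30 min with biotin-H3(1-18)K9me3 peptide (50 nM) in PBS pH 7.4, 0.01% Tween-20. Compound added for 30 min at RT, then streptavidin donor/nickel chelate acceptor beads (10 ug/mL) for 30 min.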
# JMJD2A Tudor inh: qHTS Assay for Inhibitors of JMJD2A-Tudor Domain | AlphaScreen JMJD2A-Tudor / H3K4me3 peptide binding | Lysine-specific demethylase 4A (Homo sapiens), O75164 | AID 504339, 2011 | Potency, µM (top dose mostly 114 µM), for the others: at the top dose activity change, negative = inhibition, actives largely listed as inhibitors | hit rate 4.4% among 390,000; also: % is scaled to controls: 0 for no effect and ±100 for the full control effect; nearly all actives have a fitted effect of over 50% in size
# G9a block: qHTS Assay for Inhibitors of Histone Lysine Methyltransferase G9a. Histone-lysine N-methyltransferase EHMT2 (Homo sapiens), Q96KQ7. G9a H3K9 monomethylation, AlphaScreen, 2 h. Potency, µM (doses to about 102 µM), without a hit: at the highest dose activity, negative = inhibition, usual class: inhibitors. hit rate 8.8% among 350,000. AID 504332, 2011; also: % is scaled to controls: 0 for no effect and ±100 for the full control effect; nearly all actives have a fitted effect of over 75% in size
#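 Quantitative HTS format: methyltransferase activity on a biotin-tagged H3K9 peptide is measured by AlphaScreen, using a rabbit anti-monomethyl-H3K9 antibody with streptavidin donor and anti-IgG acceptor beads. Final levels are 20 nM enzyme, 500 nM peptide, 20 uM SAM; 2 h RT.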
# * hit, by the source's call; ? = inconclusive; nt = no result shown; [ ] = another dose, or the depositor's remark. Calls follow the shape of the dose curve; as a rule, active = well fitted curve in the direction sought with a large enough effect; inconclusive = small, poorly fitted or top-dose-only effect, or another doubt; inactive = no such curve, though single readings can be large; an effect the other way counts as inactive or inconclusive. Potency is read from the fitted curve at half-maximal effect.
SMILES,Sfp PPTase inh,BAZ2B block,PLK1 PBD block,HP1b chromo inh,JMJD2A Tudor inh,G9a block
COc1cccc(CNC(=O)N2CCC(CN3CCC(C)CC3)CC2)c1,nt,1.9%,nt,19.3%,-4.0%,3.7%[59 µM]
CC[C@H](C)[C@H](NC(=O)[C@H](CCC(=O)O)NC(=O)[C@H](CC(N)=O)NC(=O)[C@@H](N)[C@@H](C)O)C(=O)N[C@H](C(=O)N[C@@H](CCC(=O)O)C(=O)N[C@@H](CCC(=O)O)C(=O)N[C@@H](CCC(N)=O)C(=O)N[C@@H](Cc1ccc(O)cc1)C(=O)N[C@H](C(=O)N1CCC[C@H]1C(=O)N[C@@H](CCC(N)=O)C(=O)N[C@@H](CO)C(=O)N[C@@H](CC(C)C)C(=O)N[C@@H](C)C(=O)N[C@H](C(=O)N[C@@H](CC(C)C)C(=O)N[C@@H](CCC(=O)O)C(=O)N[C@@H](CO)C(=O)N[C@H](C(=O)N[C@@H](Cc1ccccc1)C(=O)N[C@@H](CCC(N)=O)C(=O)N[C@@H](CCC(=O)O)C(=O)N[C@@H](CC(C)C)C(=O)NCC(=O)N[C@@H](CCCCN)C(=O)N[C@@H](CC(C)C)C(=O)N[C@H](C(=O)NCC(=O)N1CCC[C@H]1C(=O)N[C@@H](CC(N)=O)C(=O)N[C@@H](CO)C(=O)N[C@@H](CCC(N)=O)C(=O)O)[C@@H](C)O)C(C)C)[C@@H](C)O)[C@@H](C)O)C(C)C,-5.3%,nt,nt,nt,nt,nt
S=C1NCCNC(=S)NCCOCCOCCOCCN1,17.5%,14.0%,-0.2%,39.9%,1.4%,25.1µM*
O=C(O)CC/C=C\CC[C@@H]1[C@@H](N2CCCCC2)[C@@H](O)C[C@@H]1OCc1ccc(-c2ccccc2)cc1,-5.2%,nt,nt,nt,nt,?
O=C(Oc1coc(CSc2ncccn2)cc1=O)c1ccc(Br)o1,-12.3%,-13.3%,-22.1%,46.7%,-4.5%,-6.9%[59 µM]
Cc1oc2ncn(CC(C)C)c(=O)c2c1C(=O)Nc1cc(F)ccc1F,nt,9.1%[57.1 µM],nt,-4.1%,-13.6%,-2.7%[59 µM]
c1cc(N2CCOCC2)ccc1-c1ccc2nncn2c1,nt,nt,-5.4%,nt,nt,nt
O=C(O)c1ccc(Nc2nc(-c3ccc([N+](=O)[O-])cc3)nc3ccccc23)cc1,50.1µM*,50.1µM*,?,-7.9%,?,7.1%
FC(F)(F)c1cc(CN2CCCC3(CCNCC3)C2)cc(C(F)(F)F)c1,-2.7%,nt,nt,nt,nt,14.3%[12.7 µM]
Cc1noc(NS(=O)(=O)c2ccc(NC(=O)CC34CC5CC(CC(Br)(C5)C3)C4)cc2)c1C,29.7%,-38.5%,?,39.1%,-18.3%[57.1 µM],70.8µM*
CN(C)CCCN(C(=O)c1ccco1)c1nc2c(F)cc(F)cc2s1,13.7%,-18.2%,-1.3%,16.6%,4.1%,1.1%
Cc1ccccc1NC(=O)C(Cc1ccccc1)N1Cc2ccccc2C1=O (centres undefined),nt,-4.6%,nt,13.6%,-10.6%,-9.3%[59 µM]
CCN(CC)C(=O)CC(c1ccc(N(C)C)cc1)c1c(O)cc(OC)cc1OC (centres undefined),-8.1%,?,-1.8%,-15.8%,50.1µM*,?
COc1ccccc1NC(=O)NCCC1=CCCCC1,-7.7%,3.3%,23.8µM*,-9.9%,-21.6%,6.2%
COC(=O)c1ccccc1OCCOCCOc1cccc2cccnc12,-19.5%,-31.6%,?,?,-30.5%[57.1 µM],5.2%[59 µM]
Cc1ccc2c(c1)c1c(n2CC(O)CN2CCCCCC2)CCCC1 (centres undefined),-2.3%,35.5µM*,-20.1%,?,?,?
COc1ccc(N2CC(C(=O)N3CCN(c4ccccc4F)CC3)CC2=O)cc1 (centres undefined),18.7%,1.0%,-7.0%,-16.4%,-19.3%,12.5%
COC(=O)c1ccc(/C=N\N2CCN(Cc3ccc(C)cc3)CC2)cc1,9.1%,-29.0%,-8.0%,11.5%,-12.2%,19.9%[2.33 µM]
COc1cc(OC)c(NC(=O)Nc2c(C)n(C)n(-c3ccccc3)c2=O)cc1Cl,nt,2.5%,nt,28.7%,3.1%,4.3%[59 µM]
Cc1ccccc1CN1CCCC(C(=O)N2CCCCC2)C1 (centres undefined),-25.9%,79.4µM*,-14.0%,?,22.4µM*,25.1µM*
Cc1ccccc1OCC(=O)OCC(=O)Nc1ccc(N2CCOCC2)cc1,-3.3%,?,3.2%,20.5%,-14.8%,-6.6%
Oc1ccc(N=Nc2cccc(Cl)c2)cc1C=Nc1ccc(N2CCOCC2)cc1,-3.6%,7.94µM*,-18.5%,?,?,?
CCCCOc1ccc(C(C)NC(=O)c2cccc(Nc3nc4ccccc4n4nnnc34)c2)cc1 (centres undefined),nt,2.4%,nt,24.9%,-22.1%,-12.6%[59 µM]
Cc1cccc(C)c1OCc1nc2c3cnn(-c4cccc(F)c4)c3ncn2n1,nt,2.8%,nt,38.4%,3.5%,-0.7%[59 µM]
CCOc1ccc(OCC)c(Nc2nc3ccc(C(=O)c4ccccc4)cc3n3cnnc23)c1,nt,-39.1%,nt,21.5%,2.8%,-25.5%[59 µM]
SMILES,Sfp PPTase inh,BAZ2B block,PLK1 PBD block,HP1b chromo inh,JMJD2A Tudor inh,G9a block
CCOCCCNC(=O)/C(C#N)=C/c1cc(C)c(O)c(C)c1,12.6%,-8.1%,2.2%,52.7%,-12.3%,-49.7%
Cc1nn(-c2ccccc2)c(N)c1N=Nc1ccc2ccccc2c1,?,12.6µM*,-6.9%,?,39.8µM*,39.8µM*
O=[N+]([O-])c1ccc(Nc2c3ccccc3nc3ccccc23)cc1,6.3%,?,-10.5%,-20.3%,?,12.6µM*
CC(O)/C=C/c1cccc[n+]1C (centres undefined),-20.9%,3.8%,-10.1%,19.0%,39.8µM*,10µM*
O=C(CSc1nc(-c2cccs2)cc(C(F)(F)F)n1)Nc1cc(OCC(F)(F)C(F)F)cc([N+](=O)[O-])c1,?,-1.5%,0.7%,9.3%,-20.1%,4.5%
COCC(=O)C(C(=O)OC)[C@H](CCc1ccccc1)NC(=O)OC (some centres undefined),-13.3%,nt,nt,nt,nt,nt
CCn1cc(C(=O)NCCCN(C)C)c(=O)c2cc(F)c(N3CCN(C)CC3)cc21,19.6%,2.1%,-3.7%,29.7%,-8.0%,35.5µM*
O=C(c1ccc(-c2ccccc2)cc1)N1CCN(Cc2ccccn2)CC1,10.3%,?,-6.9%,13.1%,?,39.8µM*
Cc1nc2cc(N3CCOCC3)c(NC(=O)C3CC3)cc2c(=O)n1Cc1ccccc1,-3.5%,?,-5.2%,10.8%,?,50.1µM*
COc1ccccc1/C=C1/SC(=S)N(CCC(=O)Nc2cccnc2)C1=O,16.7%,-1.7%,18.5%,24.3%,?,23.8%
Clc1ccc(-n2nnnc2-c2ccccc2)cc1,-20.6%,1.2%,-28.7%,-15.4%,2.9%,44.7µM*
Cc1cc(O)c(/C=N/Nc2ccccc2Cl)c(=O)o1,-10.6%,-3.9%,-7.3%,16.5%,56.2µM*,1.41µM*
O=c1c2cc(N3CCOCC3)ccc2[nH]c(=S)n1Cc1ccccn1,20µM*,-35.3%,-9.7%,40.3%,28.2µM*,?
O=CC1=C(c2ccccc2)Oc2ccccc2O1,2.2%,-5.2%,-27.3%,45.0%,-8.9%,nt
Nc1ncc(Br)cc1S(=O)(=O)NCCC(=O)NCc1ccc(F)cc1,10.9%,-18.3%,-13.8%,79.2%,-13.0%,-6.3%
